The record followed here is PubChem BioAssay AID2568 (National Center for Advancing Translational Sciences (NCATS), 2010).

Structures are written as SMILES. Results filed as inconclusive are left out. The source made the active and inactive calls. Calls follow the shape of the full dose curve.

Neuropeptide S receptor (Homo sapiens), sequence (Q6W5P4 whole entry, looked up): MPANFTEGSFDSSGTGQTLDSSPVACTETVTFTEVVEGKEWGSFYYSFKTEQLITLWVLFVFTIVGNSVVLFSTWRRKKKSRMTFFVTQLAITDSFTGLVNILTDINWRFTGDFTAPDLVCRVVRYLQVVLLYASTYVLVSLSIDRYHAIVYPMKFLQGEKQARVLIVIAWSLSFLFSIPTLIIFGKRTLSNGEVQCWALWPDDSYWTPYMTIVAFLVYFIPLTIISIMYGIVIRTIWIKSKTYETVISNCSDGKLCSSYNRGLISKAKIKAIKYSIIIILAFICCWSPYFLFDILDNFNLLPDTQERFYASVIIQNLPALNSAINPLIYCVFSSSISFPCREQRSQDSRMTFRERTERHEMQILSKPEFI

This assay concerns the target Neuropeptide S receptor (Homo sapiens) (UniProt Q6W5P4). The assay can be described thus: Confirmation Concentration-Response Assay for Antagonists of the Neuropeptide S Receptor: cAMP Signal Transduction, SAR for Probe. Conditions: CHO-NPSR cells, cAMP TR-FRET, antagonist mode; series mostly up to 47.8 µM. The source says:
NIH Chemical Genomics Center [NCGC] NIH Molecular Libraries Probe Production centers Network [MLPCN] MLPCN Grant: X01-DA026210-01 Assay Submitter (PI): Heilig, Markus Alexander NCGC Assay Overview: Neuropeptide S receptor (NPSR), previously known as GPR154, is a recently de-orphanized G protein coupled receptor. Its endogenous ligand is the 20 amino acids peptide Neuropeptide S (NPS). […] NPS and its receptor are found in various tissues. Specifically they are highly expressed in brain areas that have been implicated in modulation of arousal, stress and anxiety. Central administration of NPS in mice produces an unusual profile of activity by inducing wakefulness and arousal, while at the same time suppressing anxiety. Therefore, NPSR may represent a novel drug target for the treatment of sleep and anxiety disorders. To identify NPSR antagonists, we developed a cell-based cAMP assay. NPS can stimulate the production of cAMP in Chinese hamster ovary cells stably expressing NPS receptor. This change in intracellular cAMP level can be detected by a homogeneous LANCE cAMP assay based on the TR-FRET (time resolved fluorescence resonance energy transfer) between a europium-labeled cAMP tracer complex and a cAMP-specific antibody labeled with Alexa Fluor 647. The europium-labeled cAMP tracer complex is formed by the tight interaction between Biotin-cAMP (b-cAMP) and streptavidin labeled with Europium-W8044 chelate (Eu-SA). Light pulse at 320 nm excites the europium of the cAMP tracer and the energy emitted is transferred to the Alexa molecule bound to the cAMP antibody, generating a TR-FRET signal at 665 nm. Residual energy from the europium will produce a light at 620 nm. The native unlabeled cAMP from cell lysates competes with the europium-cAMP tracer for antibody binding and reversely reduces the emission signal of Alexa by interrupting FRET between the two labeled molecules. Both emission signals from the FRET donor (620 nm) and the acceptor (665 nm) can be detected by a plate reader in the TRF mode. Expression of result in fluorescence ratio (665 nm/620 nm) helps to normalize differences due to cell density and reagent dispensing. This assay was successfully optimized to a 1536-well plate format. Select compounds from the primary screen (AID 1461) were chosen for confirmation based on potency, efficacy, SAR, and activity across other assays in PubChem and at NCGC. Other compounds are analogs of active compounds from the primary screen.
NCGC Assay Protocol Summary: A Chinese hamster ovary (CHO) cell line stably expressing the NPS receptor (CHO-NPSR) was obtained from Dr. Heilig lab at NIAAA and maintained in F-12 Kaighn's media (Invitrogen, Carlsbad, CA, 21127) supplemented with 10 % FBS, 100 units/ml penicillin, 100 ug/ml streptomycin and 250 ug/ml geneticin at 37C, 5% CO2 in a humidified atmosphere. Before the assay, aliquots of cells were frozen and stored at -135C. The assay was performed in 1536-well format. Data are reported for both the ratio of the two emission wavelengths, and also for the component 'donor' channel, Em2=620. […] IC50 values were determined from concentration-response data modeled with the standard Hill equation. NPS 1536-well assay protocol: (1) Fresh or frozen CHO-NPSR cells were suspended in F-12 Kaighn's media supplemented with 10 % FBS, 100 units/ml penicillin and 100 ug/ml streptomycin. Cells were plated at 4 ul/well (1200 cells) to white, tissue culture treated 1536-well plates, and then cultured at 37C, 5 % CO2 for 16 to 30 hours. (2) Add 23 nl/well of compound in DMSO solution. The final titration for each compound was between 0.6 nM and 46 uM. (3) Add 1 ul of stimulation reagent (1X HBSS buffer, 5 mM HEPES, 0.1% BSA, 500 uM RO-201724 (Sigma-Aldrich, B8279), 1.5% Alexa 647-labeled anti-cAMP antibody (from Perkin Elmer), 100 nM NPS) (4) Incubation at 37C, 5 % CO2 for 60 min. (5) Add 1 ul/well detection reagent. […]
In general terms: Time-resolved FRET reads energy transfer from a long-lived donor to a nearby acceptor.
For `COc1cccc(C2c3c(ncn(-c4ccccc4Br)c3=N)Oc3ccc4ccccc4c32)c1` (centres undefined), the Potency was 12.2 µM (active).

For `Cc1c(P(=S)(c2ccccc2)c2ccccc2)c2ccccc2n1C(=O)NCc1ccccc1`, the Potency is 31.5 µM (active).

As for `Cc1c(P(=S)(c2ccccc2)c2ccccc2)c2ccccc2n1CCCc1ccccc1`, the Potency entry is “inactive”.

For `Cc1c(C(O)(c2ccccc2)c2ccccc2)[n+]2ccccc2n1C`, the Potency entry is “inactive”.

As for `COc1ccc(C2c3c(ncn(Cc4ccccc4)c3=N)Oc3ccc4ccccc4c32)cc1OC` (centres undefined), the Potency was 19.4 µM (active).

Turning to `COc1cccc(C2c3c(ncn(-c4ccccn4)c3=N)Oc3ccc4ccccc4c32)c1` (centres undefined), the Potency was 30.7 µM (active).

Take `COc1ccc(C2C3=C(N=CN(CCN4CCOCC4)C3N)Oc3ccccc32)cc1OC` (centres undefined): the Potency entry is “inactive”.

`O=P(c1ccccc1)(c1ccccc1)c1cnc2ccccn12`: the Potency result was “inactive”.

For the compound `COc1cccc(C2c3c(ncn(-c4cccc(Br)c4)c3=N)Oc3ccc4ccccc4c32)c1` (centres undefined), the Potency is 19.4 µM (active).

Turning to `COc1ccc(C2c3ccc4ccccc4c3Oc3ncn(CCN4CCOCC4)c(=N)c32)cc1OC` (centres undefined), the Potency is 48.7 µM (active).

With `COc1cccc(C2c3c(ncn(-c4ccccc4-c4ccccc4)c3=N)Oc3ccc4ccccc4c32)c1` (centres undefined), the Potency was 38.7 µM (active).

Take `COc1ccc(C2c3ccccc3Oc3ncn(CCN4CCOCC4)c(=N)c32)cc1OC` (centres undefined): the Potency was 6.14 µM (active).

`COc1cccc(C2c3c(ncn(-c4cccc(F)c4)c3=N)Oc3ccc4ccccc4c32)c1` (centres undefined): the Potency is 3.87 µM (active).

Regarding `COc1cccc(C2c3c(ncn(-c4cccc(C#N)c4)c3=N)Oc3ccc4ccccc4c32)c1` (centres undefined), the Potency is 19.4 µM (active).

Take `COc1cccc(C2c3c(ncn(Cc4cccs4)c3=N)Oc3ccc4ccccc4c32)c1` (centres undefined): the Potency was 19.4 µM (active).

As for `COc1cccc(C2c3c(ncn(-c4ccccc4C(C)(C)C)c3=N)Oc3ccc4ccccc4c32)c1` (centres undefined), the Potency is 12.2 µM (active).

Regarding `COc1ccc(C2c3c(ncn(CCCc4ccccc4)c3=N)Oc3ccc4ccccc4c32)cc1OC` (centres undefined), the Potency is 24.4 µM (active).

Take `O=C(NCc1ccccc1)n1cc(P(=S)(c2ccccc2)c2ccccc2)c2ccccc21`: the Potency result was “inactive”.

As to `COc1ccc(-n2cnc3c(c2=N)C(c2cccc(OC)c2)c2c(ccc4ccccc24)O3)cc1` (centres undefined), the Potency was 9.72 µM (active).
